# PubChem BioAssay (NCI)
# The panel holds about 83,000 compounds, 20% with a hit somewhere; the sample as a whole holds those more often.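 Values shown are percent growth following 48 h exposure of cells in 96-well plates to a single concentration of compound; below 10 was considered active.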 A number with no mark means an inactive call. Calls of active or inactive are those of the source.
# Experiments:
# Experiment in all cases: NCI-60 one-dose screen, 48 h (100 = growth as untreated, 0 = no growth, -100 = all killed)
# Conditions in all cases: 10 µM unless noted
# SR leukemia = tested on: SR leukemia
# RPMI-8226 leukemia = tested on: RPMI-8226 leukemia
# OVCAR-8 ovarian = tested on: OVCAR-8 ovarian
# OVCAR-5 ovarian = tested on: OVCAR-5 ovarian
# OVCAR-4 ovarian = tested on: OVCAR-4 ovarian
# SK-OV-3 ovarian = tested on: SK-OV-3 ovarian
# IGROV1 ovarian = tested on: IGROV1 ovarian
# OVCAR-3 ovarian = tested on: OVCAR-3 ovarian
# NCI/ADR-RES ovarian = tested on: NCI/ADR-RES ovarian
# T-47D breast = tested on: T-47D breast
# BT-549 breast = tested on: BT-549 breast
# MDA-MB-435 melanoma = tested on: MDA-MB-435 melanoma
# SW-620 colon = tested on: SW-620 colon
# MCF7 breast = tested on: MCF7 breast
# HCT-116 colon = tested on: HCT-116 colon
# HCC-2998 colon = tested on: HCC-2998 colon
# KM12 colon = tested on: KM12 colon
Structure (SMILES),growth (SR leukemia),growth (RPMI-8226 leukemia),growth (OVCAR-8 ovarian),growth (OVCAR-5 ovarian),growth (OVCAR-4 ovarian),growth (SK-OV-3 ovarian),growth (IGROV1 ovarian),growth (OVCAR-3 ovarian),growth (NCI/ADR-RES ovarian),growth (T-47D breast),growth (BT-549 breast),growth (MDA-MB-435 melanoma),growth (SW-620 colon),growth (MCF7 breast),growth (HCT-116 colon),growth (HCC-2998 colon),growth (KM12 colon)
CCOc1cc(CCNS(=O)(=O)c2ccc(C)cc2)c(C(C)=O)cc1OCC,42.6% [100 µM],40% [100 µM],76% [100 µM],101% [100 µM],84.6% [100 µM],96.7% [100 µM],93.9% [100 µM],71.8% [100 µM],66.3% [100 µM],66% [100 µM],73.4% [100 µM],99.4% [100 µM],92.9% [100 µM],94.9% [100 µM],77.6% [100 µM],95.5% [100 µM],67.2% [100 µM]
O=c1[nH]c(N2CCC(Cc3ccccc3)CC2)nc2sc3c(c12)CCCC3,109%,107%,96.3%,107%,110%,101%,106%,106%,96.6%,96.6%,109%,102%,101%,98.1%,104%,103%,100%
c1ccc(COc2ccc(Nc3ncnc4c3cnn4-c3ccccc3)cc2)cc1,91.9%,96.5%,113%,98.9%,91.3%,108%,100%,113%,,100%,106%,90.1%,98.7%,101%,106%,108%,98.2%
CCCCCCCCN(CCO)CCCCCCCC,96.7%,121%,101%,96.9%,93.8%,103%,105%,109%,105%,97.6%,,108%,101%,93.5%,104%,114%,110%
c1ccc(-c2n(Cc3ccc4ccccc4c3)cc[n+]2Cc2ccc3ccccc3c2)cc1,-42.2% (active),-37% (active),-72.4% (active),-35.9% (active),-28.1% (active),-6.1% (active),-67.8% (active),-89.8% (active),,-0.722% (active),-77.5% (active),-73.2% (active),-50.7% (active),-65.8% (active),-91.6% (active),-59.9% (active),
COc1cc(C2=NN(C=O)C(c3cccc(Nc4ccnc5cc(Cl)ccc45)c3)C2)cc(OC)c1OC (centres undefined),9.32% (active),53.7%,70%,94.2%,69.3%,80.5%,102%,85.2%,65.5%,63.2%,61.5%,84.5%,88.6%,68.8%,62.6%,107%,91%
CCCCCc1c(C)[nH]c(/C=C2\N=C(c3ccc[nH]3)C=C2Oc2ccccc2)c1C,8.8% [100 µM] (active),-31.5% [100 µM] (active),-90.2% [100 µM] (active),-99.8% [100 µM] (active),-74.7% [100 µM] (active),-54.7% [100 µM] (active),-31.6% [100 µM] (active),-93.4% [100 µM] (active),-77.1% [100 µM] (active),-61.1% [100 µM] (active),-97.1% [100 µM] (active),-34.4% [100 µM] (active),-54% [100 µM] (active),-100% [100 µM] (active),-4.84% [100 µM] (active),-91.6% [100 µM] (active),-81.7% [100 µM] (active)
CC(=O)N1N=C(c2ccc3c(c2)OCO3)CC1c1c(C)nn(-c2ccccc2)c1N(C)Cc1ccccc1 (centres undefined),67%,58.8%,76.7%,97.1%,66.3%,84.2%,51.5%,79.4%,63%,58.6%,85.2%,90.7%,85.9%,66.1%,57.3%,97.2%,83.6%
CCCc1n(Cc2ccc3ccccc3c2)cc[n+]1Cc1ccc2ccccc2c1,-38.1% (active),-22.2% (active),-10.6% (active),9.11% (active),9.35% (active),6.89% (active),-54.2% (active),-55.6% (active),89.2%,-3.21% (active),-32.2% (active),-50.8% (active),8.13% (active),-16.7% (active),1.39% (active),-22.9% (active),-63.7% (active)
c1ccc2nc(N/N=C3\CCCCC3C3CCCCC3)ccc2c1 (centres undefined),-17.5% (active),-18.8% (active),83.6%,58%,51.1%,88.6%,44.4%,33.2%,57.2%,,61%,78.8%,44.2%,58.1%,6.79% (active),64.2%,38.4%
CC(=O)N1N=C(c2ccc(Cl)cc2)CC1c1c(C)nn(-c2ccccc2)c1N(C)Cc1ccccc1 (centres undefined),72.4%,46.8%,80.9%,97.9%,80%,70.6%,63.7%,81.9%,64.1%,,88.5%,87%,80.6%,72.2%,53.1%,88.2%,74.8%
Cc1n(Cc2ccc3ccccc3c2)cc[n+]1Cc1ccc2ccccc2c1,-3.72% (active),2.6% (active),3.06% (active),20.6%,9.29% (active),21%,-38.1% (active),-1.02% (active),92.7%,0.847% (active),-13.6% (active),-14.6% (active),18.7%,7.52% (active),6.14% (active),7.45% (active),-9.94% (active)
CN1C(=O)C(C2=NN(C=O)C(c3ccc(F)cc3)C2)C(=O)N(C)C1=O (centres undefined),101%,95.8%,98.9%,97.1%,102%,94.6%,104%,99.9%,99.2%,92.9%,102%,102%,98.8%,93.4%,98.7%,97.5%,99.9%
Cc1cc2c(cc1C)[n+](Cc1ccc3ccccc3c1)cn2Cc1ccc2ccccc2c1,-50.6% (active),-49.6% (active),-79% (active),-87.1% (active),-76% (active),-27% (active),-84.9% (active),-94.2% (active),80.7%,-56.4% (active),-86.9% (active),-82.8% (active),-84.1% (active),,-96.4% (active),-69.6% (active),-85.3% (active)
C1=C(Cc2ccccc2)n2cnc3ncnc(c32)S1,36.8%,28%,73.5%,70.5%,40.1%,19.7%,86.8%,15.8%,56.7%,29.6%,,26.5%,69%,20.3%,57.1%,70.2%,69.6%
O=C(Nc1nc2c(C(F)(F)F)cccc2s1)c1cc(Cl)ccc1O,7.18% (active),-22.7% (active),6.2% (active),29.3%,21.8%,-8.89% (active),24.2%,10.1%,1.26% (active),-1.67% (active),,5.71% (active),12.2%,7.63% (active),-1.3% (active),19.3%,10.5%
O=C(Nc1ccc2c(c1)C(=O)c1ccccc1-2)c1ccccc1,81.7%,63.5%,37.8%,85.9%,15.9%,110%,73.4%,79.5%,70.4%,73.2%,,101%,55.4%,48%,-20.7% (active),,87.3%
Cc1cnc2nc(-c3ccc(N(C)C)cc3)cn2c1,100%,117%,103%,78.4%,118%,119%,-14.9% (active),107%,,89.8%,112%,96.3%,116%,92.1%,97.2%,111%,104%
